From PubChem BioAssay (NCATS)
Inconclusive results are not listed. Calls of active or inactive are those of the source. The call rests on the fitted dose curve; in most records, active means well fitted curve in the direction sought with a large enough effect; inconclusive means small, poorly fitted or top-dose-only effect, or another doubt; inactive means no such curve, though single readings can be large; an effect the other way counts as inactive or inconclusive.

Experiments:
[1] = system: MCC-13; assay: qHTS assay to identify novel small-molecules to repurpose for Merkel cell carcinoma treatment (AID 1296009); conditions: MCC and control cell lines, CellTiter-Glo viability, 72 h; series mostly up to 46 µM; further: nearly all actives have a fitted effect of over 60% in size; further: potency means the concentration at half of the fitted maximal effect
In short: (§1)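 Viability readout: ATP luminescence (CellTiter-Glo) after 72 hr drug exposure at 37 degree celsius. Dose-response format was 8 points for NPC and 11 points for MIPE; data normalized to in-plate controls.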

[2] = system: MCC-26; assay: as above; conditions: MCC and control cell lines, CellTiter-Glo viability, 72 h; series mostly up to 46 µM
In short: as §1

[3] = system: MKL-1; assay: as above; conditions: MCC and control cell lines, CellTiter-Glo viability, 72 h; series mostly up to 46 µM
In short: as §1

[4] = system: MKL-2; assay: as above; conditions: MCC and control cell lines, CellTiter-Glo viability, 72 h; series mostly up to 46 µM
In short: as §1

[5] = system: UISO; assay: as above; conditions: MCC and control cell lines, CellTiter-Glo viability, 72 h; series mostly up to 46 µM
In short: as §1

[6] = system: WaGa; assay: as above; conditions: MCC and control cell lines, CellTiter-Glo viability, 72 h; series mostly up to 46 µM
In short: as §1

[7] = system: C33A; assay: Primary qHTS to identify gynecologic anti-cancer compounds using libraries of approved drugs and bioactive compounds (AID 1345084); conditions: Gynecologic cancer cell panel viability, ATPlite luminescence, 48 h; series mostly up to 57.5 µM; further: nearly all actives have a fitted effect of over 55% in size; further: potency means the concentration at half of the fitted maximal effect
In short: (§2)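 ATP-based viability (ATPlite), 1,000 cells/well, 16 h pre-incubation, 48 h compound at 37 C, 5% CO2, 15 min RT before read.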

[8] = system: CASKI; assay: as above; conditions: Gynecologic cancer cell panel viability, ATPlite luminescence, 48 h; series mostly up to 57.5 µM
In short: as §2

[9] = system: Es-2; assay: as above; conditions: Gynecologic cancer cell panel viability, ATPlite luminescence, 48 h; series mostly up to 57.5 µM
In short: as §2

[10] = system: HeLa; assay: as above; conditions: Gynecologic cancer cell panel viability, ATPlite luminescence, 48 h; series mostly up to 57.5 µM
In short: as §2

[11] = system: Hek293T; assay: as above; conditions: Gynecologic cancer cell panel viability, ATPlite luminescence, 48 h, control line for the selectivity index; series mostly up to 57.5 µM
In short: as §2

[12] = system: JEG-3; assay: as above; conditions: Gynecologic cancer cell panel viability, ATPlite luminescence, 48 h; series mostly up to 57.5 µM
In short: as §2

[13] = system: PA-1; assay: as above; conditions: Gynecologic cancer cell panel viability, ATPlite luminescence, 48 h; series mostly up to 57.5 µM
In short: as §2

[14] = system: SKOV3; assay: as above; conditions: Gynecologic cancer cell panel viability, ATPlite luminescence, 48 h; series mostly up to 57.5 µM
In short: as §2

[15] = system: Tov-21-G; assay: as above; conditions: Gynecologic cancer cell panel viability, ATPlite luminescence, 48 h; series mostly up to 57.5 µM
In short: as §2

[16] = system: Tov112D; assay: as above; conditions: Gynecologic cancer cell panel viability, ATPlite luminescence, 48 h; series mostly up to 57.5 µM
In short: as §2

[17] = Drug repurposing screens with cells derived from glioblastoma tumor samples (AID 1345199); conditions: GBM patient neurospheres viability, ATP luminescence, 48 h; Potency: tumour line A; series mostly up to 46.1 µM; further: nearly all actives have a fitted effect of over 40% in size
In short: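 Primary testing used CD133+ neurospheres from four GBM patients, seven concentrations, 48 h exposure and ATP-based viability; confirmation added three slower-growing patient lines.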

[18] = system: OV90; assay: Primary qHTS to identify gynecologic anti-cancer compounds using libraries of approved drugs and bioactive compounds (AID 1345084); conditions: Gynecologic cancer cell panel viability, ATPlite luminescence, 48 h; series mostly up to 57.5 µM; further: nearly all actives have a fitted effect of over 55% in size; further: potency means the concentration at half of the fitted maximal effect
In short: as §2

[19] = system: NIH3T3; assay: qHTS assay to identify novel small-molecules to repurpose for Merkel cell carcinoma treatment (AID 1296009); conditions: MCC and control cell lines, CellTiter-Glo viability, 72 h; at 44.8 µM (top of the series) unless noted; further: nearly all actives have a fitted effect of over 60% in size; further: potency means the concentration at half of the fitted maximal effect
In short: as §1

Measured: Potency

Cc1ccccc1C(=O)Nc1ccc(C(=O)N2CCCC(O)c3cc(Cl)ccc32)c(C)c1 (configuration not stated)
inactive: [1] | [2] | [3] | [4] | [5] | [6] | [7] | [8] | [9] | [10] | [11] | [12] | [13] | [14] | [15] | [16]

Cc1onc(-c2ccccc2)c1C(=O)N[C@@H]1C(=O)N2[C@@H](C(=O)O)C(C)(C)S[C@@H]12
inactive: [1] | [2] | [3] | [5] | [6] | [17]

CCN(C(=O)c1c(O)c2c(Cl)cccc2n(C)c1=O)c1ccccc1
inactive: [1] | [2] | [3] | [4] | [6]

O=C(O)CCCCC(CCSCc1ccccc1)SCc1ccccc1 (configuration not stated)
active: [6] 13.2 µM
inactive: [1] | [2] | [3] | [5]

CCOC(=O)[C@@H](N)Cc1ccc(-c2cc(O[C@H](c3ccc(Cl)cc3-n3ccc(C)n3)C(F)(F)F)nc(N)n2)cc1
inactive: [1] | [2] | [3] | [5] | [6] | [7] | [8] | [9] | [10] | [11] | [12] | [18] | [13] | [14] | [15] | [16]

c1cc(N[C@@H]2CCNC2)nc(-c2cnc3ccc(-c4cn[nH]c4)cn23)c1
active: [3] 8.33 µM | [4] 7.43 µM | [5] 16.6 µM | [13] 10 µM | [16] 14.1 µM
inactive: [1] | [2] | [9] | [10] | [11] | [12]

CCn1c(=O)c2c(nc(C=Cc3ccc(OC)c(OC)c3)n2C)n(CC)c1=O
inactive: [1] | [2] | [3] | [19] | [5] | [6] | [7] | [8] | [9] | [10] | [11] | [12] | [18] | [13] | [14] | [15] | [16]

COc1cccc2c1C(=O)c1c(O)c3c(c(O)c1C2=O)C[C@@](O)(C(=O)CO)C[C@@H]3O[C@H]1C[C@H](N)[C@@H](O)[C@H](C)O1
active: [1] 5.9 µM | [2] 2.35 µM | [3] 0.166 µM | [6] 0.0935 µM

Cn1cc(-c2ccc3ncc(Cc4ccc5ncccc5c4)n3n2)cn1
inactive: [1] | [2] | [3] | [4] | [5] | [6] | [11] | [18]

CCc1cc(C(C)=NOCc2ccc(C3CCCCC3)c(C(F)(F)F)c2)ccc1CN1CC(C(=O)O)C1
active: [4] 6.62 µM
inactive: [1] | [2] | [3] | [6]

O=C(C[C@@H]1CC=CCCC(=O)O[C@H](c2ccccc2)CNC1=O)NCc1ccc(Cl)cc1
inactive: [1] | [2] | [3] | [4] | [5] | [6]

CCCCCCCCCCCCCCCC(=O)OC[C@@H](NC(=O)C(Cl)Cl)[C@H](O)c1ccc([N+](=O)[O-])cc1
inactive: [1] | [2] | [3] | [4] | [5] | [6] | [17]

COc1cc(C(C)C)c(Oc2cnc(NC(CO)CO)nc2N)cc1I
inactive: [1] | [2] | [3] | [4] | [5] | [6]

Cc1cc(Nc2ncc3c(n2)N(C)C(=O)N(c2cc(NC(=O)c4cccc(C(F)(F)F)c4)ccc2C)C3)n(C)n1
active: [1] 2.09 µM | [2] 1.18 µM | [5] 0.526 µM

C[C@H](O)[C@@H]1C(=O)N2C(C(=O)O)=C(S[C@@H]3CN[C@H](CNS(N)(=O)=O)C3)[C@@H](C)[C@@H]12
inactive: [1] | [3] | [4] | [19] | [5] | [6] | [7] | [8] | [9] | [10] | [11] | [12] | [18] | [13] | [15] | [16]

CN(C)CC(=O)N1CCC(c2ccc(NC(=O)c3ncc(C#N)[nH]3)c(C3=CCCCC3)c2)CC1
inactive: [1] | [2] | [4] | [5] | [7] | [8] | [9] | [10] | [11] | [12] | [18] | [14] | [15]

C=CC(=O)Nc1cc(NC(=O)c2ccc(C)c(NC(=O)c3ccno3)c2)cc(C(F)(F)F)c1
active: [6] 18.7 µM
inactive: [1] | [2]
